From the supplement of paper PMC11732987, “Enantioselective OTUD7B fragment discovery through chemoproteomics screening and high-throughput optimisation” (Communications Chemistry, 2025)
Values without a mark were called inactive.

What was measured:
Experiment in all cases: log2 ratio of Biotin-Ahx-Ub-VS probe labelling (fragment/DMSO); higher = less target engagement (more negative = stronger competition), active = hit call of the paper (q ≤ 0.05, log2 ratio ≤ -1)
Details in all cases: compound concentration: 200 uM; treatment time: 3 h
USP42 = molecular target: T1, USP42 (UniProt Q9H9J4)
T1 sequence (whole entry): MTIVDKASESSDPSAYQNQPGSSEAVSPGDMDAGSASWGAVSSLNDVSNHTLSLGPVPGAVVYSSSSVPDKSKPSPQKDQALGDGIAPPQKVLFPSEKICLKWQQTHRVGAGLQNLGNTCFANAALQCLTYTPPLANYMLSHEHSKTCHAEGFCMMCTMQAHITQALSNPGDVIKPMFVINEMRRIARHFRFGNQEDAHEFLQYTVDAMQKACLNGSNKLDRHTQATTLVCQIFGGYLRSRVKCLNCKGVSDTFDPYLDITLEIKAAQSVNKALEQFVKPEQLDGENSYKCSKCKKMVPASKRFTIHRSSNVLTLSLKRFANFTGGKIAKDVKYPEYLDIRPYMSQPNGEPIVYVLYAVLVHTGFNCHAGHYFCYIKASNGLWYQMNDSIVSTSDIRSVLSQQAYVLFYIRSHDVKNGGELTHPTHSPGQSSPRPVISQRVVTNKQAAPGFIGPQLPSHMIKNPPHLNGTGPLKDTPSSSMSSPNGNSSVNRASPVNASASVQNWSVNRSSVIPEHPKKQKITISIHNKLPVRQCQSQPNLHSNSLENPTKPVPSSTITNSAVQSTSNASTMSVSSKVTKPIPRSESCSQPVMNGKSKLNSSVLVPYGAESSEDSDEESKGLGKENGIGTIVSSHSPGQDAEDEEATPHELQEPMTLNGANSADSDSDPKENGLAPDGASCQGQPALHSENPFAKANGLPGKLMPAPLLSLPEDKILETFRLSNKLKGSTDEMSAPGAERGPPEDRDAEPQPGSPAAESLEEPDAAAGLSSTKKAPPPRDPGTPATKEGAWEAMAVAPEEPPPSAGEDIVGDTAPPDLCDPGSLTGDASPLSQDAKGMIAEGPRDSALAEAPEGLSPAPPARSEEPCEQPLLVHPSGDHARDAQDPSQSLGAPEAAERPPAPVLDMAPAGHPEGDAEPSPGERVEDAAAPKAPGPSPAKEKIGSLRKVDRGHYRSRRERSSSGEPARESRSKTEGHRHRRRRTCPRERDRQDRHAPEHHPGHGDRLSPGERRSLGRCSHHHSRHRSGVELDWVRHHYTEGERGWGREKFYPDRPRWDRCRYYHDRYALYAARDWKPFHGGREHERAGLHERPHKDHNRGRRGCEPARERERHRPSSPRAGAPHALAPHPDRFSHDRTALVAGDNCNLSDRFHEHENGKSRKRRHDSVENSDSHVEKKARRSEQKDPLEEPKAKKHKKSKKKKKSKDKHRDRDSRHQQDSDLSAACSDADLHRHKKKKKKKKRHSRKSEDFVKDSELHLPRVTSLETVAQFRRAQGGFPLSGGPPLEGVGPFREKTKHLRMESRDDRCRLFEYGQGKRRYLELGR
In short: (§1)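 Labelling with Biotin-Ahx-Ub-VS (0.5 µM final, 1 h) followed a 3 h triplicate treatment of HEK293T lysate (495 µg per sample, Tris/CHAPS/IGEPAL buffer with protease inhibitors) with fragment at 200 µM or vehicle. Labelled DUBs were NeutrAvidin-enriched, digested with LysC and trypsin, and run by diaPASEF LC-MS/MS. The values, average log2 fragment/vehicle ratios by unpaired t-test, come from global-median-normalised Spectronaut label-free quantities. Proteins with ≥2 unique peptides were used.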

USP46 = USP46 (UniProt P62068)
In short: as §1

USP47 = molecular target: T2, USP47 (UniProt Q96K76)
T2 sequence (whole entry): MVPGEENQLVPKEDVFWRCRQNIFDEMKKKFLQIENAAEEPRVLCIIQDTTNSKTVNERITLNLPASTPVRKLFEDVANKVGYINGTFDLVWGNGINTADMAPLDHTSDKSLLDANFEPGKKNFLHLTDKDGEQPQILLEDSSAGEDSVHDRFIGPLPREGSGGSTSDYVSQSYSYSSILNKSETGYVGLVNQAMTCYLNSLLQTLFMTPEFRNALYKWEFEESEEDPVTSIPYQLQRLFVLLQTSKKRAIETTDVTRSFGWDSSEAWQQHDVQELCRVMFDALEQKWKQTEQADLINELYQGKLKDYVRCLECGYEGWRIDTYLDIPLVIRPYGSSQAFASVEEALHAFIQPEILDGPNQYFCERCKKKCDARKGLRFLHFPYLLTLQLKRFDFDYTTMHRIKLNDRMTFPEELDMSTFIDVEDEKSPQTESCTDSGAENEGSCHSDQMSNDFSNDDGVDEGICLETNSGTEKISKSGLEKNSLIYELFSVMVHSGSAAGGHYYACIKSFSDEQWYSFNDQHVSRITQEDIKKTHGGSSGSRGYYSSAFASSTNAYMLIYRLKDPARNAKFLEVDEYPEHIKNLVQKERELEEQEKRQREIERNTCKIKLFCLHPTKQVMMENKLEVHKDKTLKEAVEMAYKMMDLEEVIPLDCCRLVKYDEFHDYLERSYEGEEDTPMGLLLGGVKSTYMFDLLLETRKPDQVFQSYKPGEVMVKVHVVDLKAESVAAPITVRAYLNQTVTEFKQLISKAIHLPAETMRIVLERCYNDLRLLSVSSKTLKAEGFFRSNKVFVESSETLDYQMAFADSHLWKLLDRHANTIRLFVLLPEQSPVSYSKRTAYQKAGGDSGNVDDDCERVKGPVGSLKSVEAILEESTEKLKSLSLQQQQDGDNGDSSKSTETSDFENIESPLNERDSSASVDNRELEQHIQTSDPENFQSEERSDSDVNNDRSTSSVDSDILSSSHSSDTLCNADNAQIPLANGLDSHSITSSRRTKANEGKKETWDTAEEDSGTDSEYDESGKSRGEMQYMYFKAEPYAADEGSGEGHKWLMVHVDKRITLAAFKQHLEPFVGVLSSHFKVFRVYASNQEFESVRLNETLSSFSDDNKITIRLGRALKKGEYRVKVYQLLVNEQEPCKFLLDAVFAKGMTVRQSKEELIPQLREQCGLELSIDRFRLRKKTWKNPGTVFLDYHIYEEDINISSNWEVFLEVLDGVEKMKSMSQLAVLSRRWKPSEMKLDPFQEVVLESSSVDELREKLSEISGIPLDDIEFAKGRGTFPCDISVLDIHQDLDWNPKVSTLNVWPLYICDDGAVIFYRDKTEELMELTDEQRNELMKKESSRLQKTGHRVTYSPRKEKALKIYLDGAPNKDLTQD
In short: as §1

USP48 = molecular target: T3, USP48 (UniProt Q86UV5)
T3 sequence (whole entry): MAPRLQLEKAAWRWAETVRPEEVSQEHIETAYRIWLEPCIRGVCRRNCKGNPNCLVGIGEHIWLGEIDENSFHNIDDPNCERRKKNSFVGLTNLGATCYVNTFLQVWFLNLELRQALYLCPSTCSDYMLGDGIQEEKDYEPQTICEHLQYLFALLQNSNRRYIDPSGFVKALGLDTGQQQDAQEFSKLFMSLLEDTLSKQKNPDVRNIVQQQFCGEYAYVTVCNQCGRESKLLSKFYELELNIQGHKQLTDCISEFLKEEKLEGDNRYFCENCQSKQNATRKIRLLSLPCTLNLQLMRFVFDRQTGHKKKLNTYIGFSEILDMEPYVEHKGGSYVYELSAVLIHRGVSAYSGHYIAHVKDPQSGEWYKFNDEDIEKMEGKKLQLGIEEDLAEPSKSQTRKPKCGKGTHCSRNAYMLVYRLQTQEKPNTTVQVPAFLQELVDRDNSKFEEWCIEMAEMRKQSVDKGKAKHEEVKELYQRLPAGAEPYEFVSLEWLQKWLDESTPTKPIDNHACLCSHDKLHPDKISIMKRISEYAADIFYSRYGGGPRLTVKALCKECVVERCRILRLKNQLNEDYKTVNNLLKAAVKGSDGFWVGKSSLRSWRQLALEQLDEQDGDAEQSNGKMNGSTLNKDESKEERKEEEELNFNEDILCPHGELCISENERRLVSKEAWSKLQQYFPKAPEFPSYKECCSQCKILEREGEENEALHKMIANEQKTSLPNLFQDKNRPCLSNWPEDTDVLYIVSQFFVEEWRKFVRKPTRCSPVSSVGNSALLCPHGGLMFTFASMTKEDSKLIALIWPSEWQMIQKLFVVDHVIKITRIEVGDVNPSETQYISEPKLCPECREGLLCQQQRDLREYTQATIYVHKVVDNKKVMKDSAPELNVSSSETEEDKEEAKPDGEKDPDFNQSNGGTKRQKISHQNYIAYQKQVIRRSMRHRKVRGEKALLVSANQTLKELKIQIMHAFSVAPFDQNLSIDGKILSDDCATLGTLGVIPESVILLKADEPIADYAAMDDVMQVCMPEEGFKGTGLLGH
In short: as §1

USP5 = molecular target: T4, USP5 (UniProt P45974)
T4 sequence (whole entry): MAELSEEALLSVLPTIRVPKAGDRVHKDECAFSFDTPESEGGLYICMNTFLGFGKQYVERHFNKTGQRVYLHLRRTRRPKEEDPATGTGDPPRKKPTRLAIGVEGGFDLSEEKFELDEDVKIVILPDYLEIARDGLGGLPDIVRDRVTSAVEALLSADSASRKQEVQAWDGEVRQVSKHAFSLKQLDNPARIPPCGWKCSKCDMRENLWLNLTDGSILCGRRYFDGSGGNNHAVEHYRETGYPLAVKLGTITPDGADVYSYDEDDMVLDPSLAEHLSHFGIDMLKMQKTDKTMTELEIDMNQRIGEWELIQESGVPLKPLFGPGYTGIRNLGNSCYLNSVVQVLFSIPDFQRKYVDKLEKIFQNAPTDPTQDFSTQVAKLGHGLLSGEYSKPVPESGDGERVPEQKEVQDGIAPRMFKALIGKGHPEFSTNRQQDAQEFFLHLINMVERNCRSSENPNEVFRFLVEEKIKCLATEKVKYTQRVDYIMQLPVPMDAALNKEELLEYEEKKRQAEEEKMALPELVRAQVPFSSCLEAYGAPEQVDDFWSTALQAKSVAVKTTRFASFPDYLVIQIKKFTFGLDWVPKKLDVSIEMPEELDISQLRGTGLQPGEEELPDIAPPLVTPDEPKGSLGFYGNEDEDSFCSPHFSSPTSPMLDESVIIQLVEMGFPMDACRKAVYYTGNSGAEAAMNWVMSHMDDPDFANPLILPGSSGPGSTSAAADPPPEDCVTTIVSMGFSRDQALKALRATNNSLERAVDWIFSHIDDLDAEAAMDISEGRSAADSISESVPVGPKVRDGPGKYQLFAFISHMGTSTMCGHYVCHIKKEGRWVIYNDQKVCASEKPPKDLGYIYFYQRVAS
In short: as §1

USP54 = USP54 (UniProt Q70EL1)
In short: as §1

USP7 = USP7 (UniProt Q93009)
In short: as §1

USP8 = molecular target: T5, USP8 (UniProt P40818)
T5 sequence (whole entry): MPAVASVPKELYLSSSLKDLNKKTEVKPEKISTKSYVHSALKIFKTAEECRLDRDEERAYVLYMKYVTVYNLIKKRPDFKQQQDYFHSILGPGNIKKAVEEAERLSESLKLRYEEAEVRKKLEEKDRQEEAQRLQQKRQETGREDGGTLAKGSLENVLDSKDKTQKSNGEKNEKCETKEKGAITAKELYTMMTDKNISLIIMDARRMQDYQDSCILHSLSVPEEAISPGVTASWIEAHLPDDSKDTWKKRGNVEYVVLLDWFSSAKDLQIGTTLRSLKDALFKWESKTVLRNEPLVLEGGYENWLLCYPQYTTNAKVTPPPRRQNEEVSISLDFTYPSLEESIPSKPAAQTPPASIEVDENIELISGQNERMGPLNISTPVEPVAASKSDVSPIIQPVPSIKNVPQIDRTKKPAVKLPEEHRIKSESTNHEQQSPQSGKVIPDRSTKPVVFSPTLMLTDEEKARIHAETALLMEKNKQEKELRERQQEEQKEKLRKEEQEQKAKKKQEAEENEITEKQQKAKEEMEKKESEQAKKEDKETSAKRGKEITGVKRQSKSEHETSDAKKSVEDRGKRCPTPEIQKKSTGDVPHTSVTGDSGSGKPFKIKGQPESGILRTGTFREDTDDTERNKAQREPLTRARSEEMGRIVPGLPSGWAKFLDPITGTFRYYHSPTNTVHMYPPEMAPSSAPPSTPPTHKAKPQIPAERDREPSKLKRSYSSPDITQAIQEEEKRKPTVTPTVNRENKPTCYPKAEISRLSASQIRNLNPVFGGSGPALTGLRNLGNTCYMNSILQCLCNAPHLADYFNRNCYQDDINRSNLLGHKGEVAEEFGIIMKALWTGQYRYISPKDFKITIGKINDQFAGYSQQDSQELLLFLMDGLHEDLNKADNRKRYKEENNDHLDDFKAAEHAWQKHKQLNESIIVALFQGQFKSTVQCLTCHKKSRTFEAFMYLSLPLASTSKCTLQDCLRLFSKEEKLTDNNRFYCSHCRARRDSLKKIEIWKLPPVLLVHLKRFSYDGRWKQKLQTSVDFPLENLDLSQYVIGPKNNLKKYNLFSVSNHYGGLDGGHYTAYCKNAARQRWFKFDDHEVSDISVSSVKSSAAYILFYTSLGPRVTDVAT
In short: as §1

USP9X = USP9X (UniProt Q93008)
In short: as §1

UniProt O00487 = molecular target: UniProt O00487
In short: as §1

Sequence of UniProt O00487 (O00487 whole entry): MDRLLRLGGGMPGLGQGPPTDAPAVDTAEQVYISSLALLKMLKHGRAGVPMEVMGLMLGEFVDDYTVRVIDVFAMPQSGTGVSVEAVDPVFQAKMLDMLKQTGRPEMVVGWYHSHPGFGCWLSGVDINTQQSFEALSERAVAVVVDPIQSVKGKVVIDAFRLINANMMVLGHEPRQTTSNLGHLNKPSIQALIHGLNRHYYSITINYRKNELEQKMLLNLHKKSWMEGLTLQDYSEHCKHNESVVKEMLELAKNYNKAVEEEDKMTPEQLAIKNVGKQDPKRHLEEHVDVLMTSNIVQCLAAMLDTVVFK
Sequence of USP7 (Q93009 whole entry, looked up): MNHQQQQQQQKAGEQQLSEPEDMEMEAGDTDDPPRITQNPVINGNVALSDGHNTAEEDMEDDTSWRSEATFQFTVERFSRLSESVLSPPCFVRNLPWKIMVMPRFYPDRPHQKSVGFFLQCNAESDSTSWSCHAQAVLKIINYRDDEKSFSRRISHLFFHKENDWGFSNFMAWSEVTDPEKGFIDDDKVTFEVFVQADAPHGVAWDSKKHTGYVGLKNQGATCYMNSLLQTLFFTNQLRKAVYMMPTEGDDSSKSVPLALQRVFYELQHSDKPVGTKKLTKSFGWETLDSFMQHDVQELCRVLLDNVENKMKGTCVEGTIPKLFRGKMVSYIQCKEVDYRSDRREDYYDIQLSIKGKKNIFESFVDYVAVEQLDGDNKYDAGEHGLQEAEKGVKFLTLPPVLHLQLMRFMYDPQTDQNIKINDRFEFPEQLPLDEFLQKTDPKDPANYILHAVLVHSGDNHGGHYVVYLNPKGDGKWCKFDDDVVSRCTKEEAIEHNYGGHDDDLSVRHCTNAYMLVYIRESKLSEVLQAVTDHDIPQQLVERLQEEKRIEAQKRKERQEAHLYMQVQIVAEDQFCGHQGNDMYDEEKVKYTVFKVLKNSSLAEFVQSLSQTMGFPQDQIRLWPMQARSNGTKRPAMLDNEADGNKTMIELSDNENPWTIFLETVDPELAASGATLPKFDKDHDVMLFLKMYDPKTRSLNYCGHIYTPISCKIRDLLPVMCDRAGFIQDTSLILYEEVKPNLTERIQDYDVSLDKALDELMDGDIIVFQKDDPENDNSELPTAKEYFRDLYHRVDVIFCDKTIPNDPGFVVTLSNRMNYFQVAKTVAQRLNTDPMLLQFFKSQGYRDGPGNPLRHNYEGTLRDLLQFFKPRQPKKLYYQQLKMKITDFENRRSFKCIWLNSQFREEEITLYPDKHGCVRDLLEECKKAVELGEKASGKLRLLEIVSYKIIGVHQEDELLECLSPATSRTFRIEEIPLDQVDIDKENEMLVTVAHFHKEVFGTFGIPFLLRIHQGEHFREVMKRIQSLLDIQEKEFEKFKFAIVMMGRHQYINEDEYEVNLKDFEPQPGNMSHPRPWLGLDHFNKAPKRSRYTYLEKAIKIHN
Sequence of USP46 (P62068 whole entry): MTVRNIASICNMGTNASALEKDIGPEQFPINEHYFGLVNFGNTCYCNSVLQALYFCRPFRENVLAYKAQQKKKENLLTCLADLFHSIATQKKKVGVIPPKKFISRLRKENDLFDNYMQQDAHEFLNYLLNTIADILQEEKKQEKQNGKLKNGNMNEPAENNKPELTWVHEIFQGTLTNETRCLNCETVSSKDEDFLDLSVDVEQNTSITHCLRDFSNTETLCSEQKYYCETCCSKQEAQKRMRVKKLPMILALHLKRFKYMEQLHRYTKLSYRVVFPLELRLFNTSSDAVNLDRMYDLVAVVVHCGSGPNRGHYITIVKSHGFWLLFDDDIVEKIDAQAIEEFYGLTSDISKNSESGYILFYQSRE
Sequence of USP9X (Q93008 whole entry): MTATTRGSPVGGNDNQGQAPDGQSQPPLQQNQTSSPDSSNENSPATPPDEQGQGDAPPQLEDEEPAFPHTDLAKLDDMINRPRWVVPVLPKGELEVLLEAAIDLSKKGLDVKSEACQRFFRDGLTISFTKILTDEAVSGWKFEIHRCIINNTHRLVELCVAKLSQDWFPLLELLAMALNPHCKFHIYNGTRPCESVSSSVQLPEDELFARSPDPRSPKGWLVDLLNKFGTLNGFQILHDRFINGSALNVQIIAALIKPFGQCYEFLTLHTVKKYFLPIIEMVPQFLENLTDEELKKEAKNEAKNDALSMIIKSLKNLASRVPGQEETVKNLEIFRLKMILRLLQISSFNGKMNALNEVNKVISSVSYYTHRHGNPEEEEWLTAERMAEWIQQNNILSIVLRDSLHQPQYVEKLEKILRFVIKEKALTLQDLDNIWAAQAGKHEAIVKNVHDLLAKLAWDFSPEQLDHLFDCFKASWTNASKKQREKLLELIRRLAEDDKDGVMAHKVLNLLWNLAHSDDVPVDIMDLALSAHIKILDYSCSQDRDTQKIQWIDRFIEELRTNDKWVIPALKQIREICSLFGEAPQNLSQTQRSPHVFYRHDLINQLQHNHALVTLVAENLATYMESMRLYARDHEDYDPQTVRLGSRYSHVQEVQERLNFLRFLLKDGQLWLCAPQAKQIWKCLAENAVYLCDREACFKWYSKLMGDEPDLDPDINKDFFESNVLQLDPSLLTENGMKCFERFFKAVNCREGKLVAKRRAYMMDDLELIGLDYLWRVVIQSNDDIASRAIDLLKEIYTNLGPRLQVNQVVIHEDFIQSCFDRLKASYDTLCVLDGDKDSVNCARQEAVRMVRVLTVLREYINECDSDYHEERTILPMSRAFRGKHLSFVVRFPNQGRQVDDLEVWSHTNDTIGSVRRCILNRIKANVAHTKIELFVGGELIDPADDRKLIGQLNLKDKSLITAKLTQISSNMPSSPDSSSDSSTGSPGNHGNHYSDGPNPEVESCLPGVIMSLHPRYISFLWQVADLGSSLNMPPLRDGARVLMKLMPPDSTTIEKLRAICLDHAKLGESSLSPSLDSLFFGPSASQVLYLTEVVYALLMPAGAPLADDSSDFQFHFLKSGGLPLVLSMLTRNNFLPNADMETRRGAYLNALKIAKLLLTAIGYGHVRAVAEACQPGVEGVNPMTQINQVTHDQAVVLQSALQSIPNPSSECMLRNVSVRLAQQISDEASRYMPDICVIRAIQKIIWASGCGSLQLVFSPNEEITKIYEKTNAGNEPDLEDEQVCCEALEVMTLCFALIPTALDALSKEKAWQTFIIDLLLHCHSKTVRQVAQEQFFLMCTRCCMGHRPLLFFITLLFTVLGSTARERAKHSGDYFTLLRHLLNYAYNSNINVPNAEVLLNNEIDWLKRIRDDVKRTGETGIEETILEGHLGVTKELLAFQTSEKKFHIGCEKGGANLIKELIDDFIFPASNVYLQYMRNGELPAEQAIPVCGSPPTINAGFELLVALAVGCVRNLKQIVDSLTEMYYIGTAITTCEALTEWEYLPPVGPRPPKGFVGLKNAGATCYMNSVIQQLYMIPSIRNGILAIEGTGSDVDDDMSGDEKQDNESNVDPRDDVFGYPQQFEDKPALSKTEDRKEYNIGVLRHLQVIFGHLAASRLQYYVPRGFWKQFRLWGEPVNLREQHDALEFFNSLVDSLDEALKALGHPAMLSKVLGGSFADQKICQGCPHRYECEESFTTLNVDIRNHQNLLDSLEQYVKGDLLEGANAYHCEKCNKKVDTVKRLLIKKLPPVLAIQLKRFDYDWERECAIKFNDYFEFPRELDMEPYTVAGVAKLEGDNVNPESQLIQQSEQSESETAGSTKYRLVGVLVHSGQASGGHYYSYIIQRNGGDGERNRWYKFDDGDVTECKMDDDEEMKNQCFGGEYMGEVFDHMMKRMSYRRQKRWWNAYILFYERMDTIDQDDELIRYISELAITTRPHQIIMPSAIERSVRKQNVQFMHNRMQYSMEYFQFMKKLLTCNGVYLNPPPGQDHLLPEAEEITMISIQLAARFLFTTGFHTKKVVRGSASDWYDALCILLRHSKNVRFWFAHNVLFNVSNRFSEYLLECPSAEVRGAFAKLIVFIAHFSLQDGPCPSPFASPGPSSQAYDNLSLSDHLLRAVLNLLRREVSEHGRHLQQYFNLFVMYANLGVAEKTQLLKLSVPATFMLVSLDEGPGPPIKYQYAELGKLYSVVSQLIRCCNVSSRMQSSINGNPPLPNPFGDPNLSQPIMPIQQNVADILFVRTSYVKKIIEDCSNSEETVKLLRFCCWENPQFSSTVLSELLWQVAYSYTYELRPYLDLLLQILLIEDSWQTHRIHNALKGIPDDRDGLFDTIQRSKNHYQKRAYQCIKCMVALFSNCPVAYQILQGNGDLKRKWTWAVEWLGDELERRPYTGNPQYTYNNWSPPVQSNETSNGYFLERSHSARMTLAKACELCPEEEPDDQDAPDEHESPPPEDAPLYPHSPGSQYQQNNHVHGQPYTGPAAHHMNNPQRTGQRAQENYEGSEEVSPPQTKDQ

Cc1ccccc1OCC(=O)N1CCN(C(=O)CCl)CC1
log2 ratio of Biotin-Ahx-Ub-VS probe labelling (USP42): 0.258 | log2 ratio of Biotin-Ahx-Ub-VS probe labelling (USP46): -0.329 | log2 ratio of Biotin-Ahx-Ub-VS probe labelling (USP47): -1.19 (active) | log2 ratio of Biotin-Ahx-Ub-VS probe labelling (USP48): -0.356 | log2 ratio of Biotin-Ahx-Ub-VS probe labelling (USP5): 0.0461 | log2 ratio of Biotin-Ahx-Ub-VS probe labelling (USP54): -0.923 | log2 ratio of Biotin-Ahx-Ub-VS probe labelling (USP7): -0.701 | log2 ratio of Biotin-Ahx-Ub-VS probe labelling (USP8): 0.0472 | log2 ratio of Biotin-Ahx-Ub-VS probe labelling (USP9X): -0.0136 | log2 ratio of Biotin-Ahx-Ub-VS probe labelling (UniProt O00487): 0.0797
